# Compound: CN[C@@H]1C[C@H]2O[C@@](C)([C@@H]1OC)n1c3ccccc3c3c4c(c5c6ccccc6n2c5c31)C(=O)NC4 [staurosporine]
# Assay: log2 fold change of tryptic peptide abundance, ligand vs vehicle (limited proteolysis) (log2 ratio); higher = more trypsin-susceptible (destabilized)
# Settings: ligand concentration: 20 uM; sample: mouse liver crude lysate; replicate design: treated separately
# Chain of UniProt P31938 (P31938 whole entry): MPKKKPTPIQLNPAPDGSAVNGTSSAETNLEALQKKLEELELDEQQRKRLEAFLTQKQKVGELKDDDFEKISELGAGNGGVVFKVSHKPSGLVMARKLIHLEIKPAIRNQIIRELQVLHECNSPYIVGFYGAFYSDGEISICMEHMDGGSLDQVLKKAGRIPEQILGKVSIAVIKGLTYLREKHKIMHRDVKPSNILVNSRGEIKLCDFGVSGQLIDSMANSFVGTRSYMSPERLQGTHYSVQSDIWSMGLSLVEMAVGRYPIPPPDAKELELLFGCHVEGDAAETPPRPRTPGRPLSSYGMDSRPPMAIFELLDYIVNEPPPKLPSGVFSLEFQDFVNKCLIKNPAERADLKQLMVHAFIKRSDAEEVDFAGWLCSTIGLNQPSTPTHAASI
# Chain of UniProt A6X919 (A6X919 whole entry): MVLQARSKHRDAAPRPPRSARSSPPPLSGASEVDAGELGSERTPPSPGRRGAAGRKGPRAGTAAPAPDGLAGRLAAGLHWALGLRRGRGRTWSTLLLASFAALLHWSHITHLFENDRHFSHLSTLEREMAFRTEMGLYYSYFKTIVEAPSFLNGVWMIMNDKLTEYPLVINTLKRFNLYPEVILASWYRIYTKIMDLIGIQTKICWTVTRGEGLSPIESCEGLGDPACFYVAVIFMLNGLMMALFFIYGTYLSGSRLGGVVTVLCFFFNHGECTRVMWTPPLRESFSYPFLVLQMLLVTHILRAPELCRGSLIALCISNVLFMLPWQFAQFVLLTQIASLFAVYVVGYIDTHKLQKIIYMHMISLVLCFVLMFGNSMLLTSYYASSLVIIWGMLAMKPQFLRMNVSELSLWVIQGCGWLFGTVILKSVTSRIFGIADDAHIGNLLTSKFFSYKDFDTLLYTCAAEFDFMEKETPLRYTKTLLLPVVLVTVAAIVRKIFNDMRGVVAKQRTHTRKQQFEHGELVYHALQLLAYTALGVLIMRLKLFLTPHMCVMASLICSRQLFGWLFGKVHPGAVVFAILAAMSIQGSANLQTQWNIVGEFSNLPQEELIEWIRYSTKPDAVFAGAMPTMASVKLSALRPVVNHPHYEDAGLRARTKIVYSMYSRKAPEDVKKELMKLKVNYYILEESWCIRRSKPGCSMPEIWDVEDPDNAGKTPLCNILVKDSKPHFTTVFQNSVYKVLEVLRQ
# Chain of UniProt P52332 (P52332 whole entry): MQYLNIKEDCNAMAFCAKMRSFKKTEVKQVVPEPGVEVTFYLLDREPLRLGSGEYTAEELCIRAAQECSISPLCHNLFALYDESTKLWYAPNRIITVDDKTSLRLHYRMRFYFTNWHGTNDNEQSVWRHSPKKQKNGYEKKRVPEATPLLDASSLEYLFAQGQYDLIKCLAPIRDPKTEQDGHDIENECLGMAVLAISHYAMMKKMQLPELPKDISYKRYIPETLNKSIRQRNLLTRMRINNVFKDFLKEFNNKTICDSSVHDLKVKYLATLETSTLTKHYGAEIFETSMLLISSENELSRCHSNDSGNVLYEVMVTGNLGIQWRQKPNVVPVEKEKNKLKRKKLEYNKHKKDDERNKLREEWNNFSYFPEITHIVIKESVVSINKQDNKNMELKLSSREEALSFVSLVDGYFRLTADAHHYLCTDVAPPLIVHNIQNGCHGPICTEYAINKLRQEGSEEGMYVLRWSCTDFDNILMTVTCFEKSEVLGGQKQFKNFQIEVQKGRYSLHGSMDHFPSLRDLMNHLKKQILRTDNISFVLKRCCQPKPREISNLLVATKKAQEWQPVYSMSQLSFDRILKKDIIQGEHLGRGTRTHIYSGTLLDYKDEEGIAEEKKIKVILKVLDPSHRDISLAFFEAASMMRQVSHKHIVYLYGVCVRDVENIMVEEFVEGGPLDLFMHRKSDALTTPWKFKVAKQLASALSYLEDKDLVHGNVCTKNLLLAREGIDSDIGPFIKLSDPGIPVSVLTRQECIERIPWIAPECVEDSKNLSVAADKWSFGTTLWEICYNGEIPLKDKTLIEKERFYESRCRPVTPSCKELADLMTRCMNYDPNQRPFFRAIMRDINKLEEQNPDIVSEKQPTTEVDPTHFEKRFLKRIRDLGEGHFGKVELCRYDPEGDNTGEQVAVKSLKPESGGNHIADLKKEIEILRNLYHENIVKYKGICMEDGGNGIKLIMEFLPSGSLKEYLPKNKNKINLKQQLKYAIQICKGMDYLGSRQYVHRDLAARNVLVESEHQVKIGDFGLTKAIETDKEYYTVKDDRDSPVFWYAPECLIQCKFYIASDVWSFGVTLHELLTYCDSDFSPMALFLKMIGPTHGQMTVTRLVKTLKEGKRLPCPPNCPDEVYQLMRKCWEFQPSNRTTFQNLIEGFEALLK
# Chain of UniProt P97742 (P97742 whole entry): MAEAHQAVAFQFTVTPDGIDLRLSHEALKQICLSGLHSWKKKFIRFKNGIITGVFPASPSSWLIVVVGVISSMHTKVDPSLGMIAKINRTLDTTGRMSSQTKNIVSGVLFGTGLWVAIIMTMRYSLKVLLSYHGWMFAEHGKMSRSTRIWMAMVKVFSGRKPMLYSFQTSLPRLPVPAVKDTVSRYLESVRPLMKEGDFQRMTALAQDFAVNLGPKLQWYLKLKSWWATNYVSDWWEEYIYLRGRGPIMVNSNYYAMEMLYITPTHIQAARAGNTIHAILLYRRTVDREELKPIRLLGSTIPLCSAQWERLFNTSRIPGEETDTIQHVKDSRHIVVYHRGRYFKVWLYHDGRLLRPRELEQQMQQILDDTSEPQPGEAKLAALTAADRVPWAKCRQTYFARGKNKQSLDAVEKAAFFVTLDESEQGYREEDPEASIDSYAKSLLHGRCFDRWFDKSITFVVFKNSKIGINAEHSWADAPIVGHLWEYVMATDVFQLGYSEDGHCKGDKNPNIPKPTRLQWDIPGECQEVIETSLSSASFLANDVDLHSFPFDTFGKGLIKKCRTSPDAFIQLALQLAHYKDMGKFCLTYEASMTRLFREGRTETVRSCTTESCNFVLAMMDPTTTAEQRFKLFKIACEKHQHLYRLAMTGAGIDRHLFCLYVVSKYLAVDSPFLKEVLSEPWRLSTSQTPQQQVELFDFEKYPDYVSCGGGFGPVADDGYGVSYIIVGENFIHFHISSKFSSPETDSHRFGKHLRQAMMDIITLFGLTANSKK
# Chain of UniProt Q61037 (Q61037 whole entry): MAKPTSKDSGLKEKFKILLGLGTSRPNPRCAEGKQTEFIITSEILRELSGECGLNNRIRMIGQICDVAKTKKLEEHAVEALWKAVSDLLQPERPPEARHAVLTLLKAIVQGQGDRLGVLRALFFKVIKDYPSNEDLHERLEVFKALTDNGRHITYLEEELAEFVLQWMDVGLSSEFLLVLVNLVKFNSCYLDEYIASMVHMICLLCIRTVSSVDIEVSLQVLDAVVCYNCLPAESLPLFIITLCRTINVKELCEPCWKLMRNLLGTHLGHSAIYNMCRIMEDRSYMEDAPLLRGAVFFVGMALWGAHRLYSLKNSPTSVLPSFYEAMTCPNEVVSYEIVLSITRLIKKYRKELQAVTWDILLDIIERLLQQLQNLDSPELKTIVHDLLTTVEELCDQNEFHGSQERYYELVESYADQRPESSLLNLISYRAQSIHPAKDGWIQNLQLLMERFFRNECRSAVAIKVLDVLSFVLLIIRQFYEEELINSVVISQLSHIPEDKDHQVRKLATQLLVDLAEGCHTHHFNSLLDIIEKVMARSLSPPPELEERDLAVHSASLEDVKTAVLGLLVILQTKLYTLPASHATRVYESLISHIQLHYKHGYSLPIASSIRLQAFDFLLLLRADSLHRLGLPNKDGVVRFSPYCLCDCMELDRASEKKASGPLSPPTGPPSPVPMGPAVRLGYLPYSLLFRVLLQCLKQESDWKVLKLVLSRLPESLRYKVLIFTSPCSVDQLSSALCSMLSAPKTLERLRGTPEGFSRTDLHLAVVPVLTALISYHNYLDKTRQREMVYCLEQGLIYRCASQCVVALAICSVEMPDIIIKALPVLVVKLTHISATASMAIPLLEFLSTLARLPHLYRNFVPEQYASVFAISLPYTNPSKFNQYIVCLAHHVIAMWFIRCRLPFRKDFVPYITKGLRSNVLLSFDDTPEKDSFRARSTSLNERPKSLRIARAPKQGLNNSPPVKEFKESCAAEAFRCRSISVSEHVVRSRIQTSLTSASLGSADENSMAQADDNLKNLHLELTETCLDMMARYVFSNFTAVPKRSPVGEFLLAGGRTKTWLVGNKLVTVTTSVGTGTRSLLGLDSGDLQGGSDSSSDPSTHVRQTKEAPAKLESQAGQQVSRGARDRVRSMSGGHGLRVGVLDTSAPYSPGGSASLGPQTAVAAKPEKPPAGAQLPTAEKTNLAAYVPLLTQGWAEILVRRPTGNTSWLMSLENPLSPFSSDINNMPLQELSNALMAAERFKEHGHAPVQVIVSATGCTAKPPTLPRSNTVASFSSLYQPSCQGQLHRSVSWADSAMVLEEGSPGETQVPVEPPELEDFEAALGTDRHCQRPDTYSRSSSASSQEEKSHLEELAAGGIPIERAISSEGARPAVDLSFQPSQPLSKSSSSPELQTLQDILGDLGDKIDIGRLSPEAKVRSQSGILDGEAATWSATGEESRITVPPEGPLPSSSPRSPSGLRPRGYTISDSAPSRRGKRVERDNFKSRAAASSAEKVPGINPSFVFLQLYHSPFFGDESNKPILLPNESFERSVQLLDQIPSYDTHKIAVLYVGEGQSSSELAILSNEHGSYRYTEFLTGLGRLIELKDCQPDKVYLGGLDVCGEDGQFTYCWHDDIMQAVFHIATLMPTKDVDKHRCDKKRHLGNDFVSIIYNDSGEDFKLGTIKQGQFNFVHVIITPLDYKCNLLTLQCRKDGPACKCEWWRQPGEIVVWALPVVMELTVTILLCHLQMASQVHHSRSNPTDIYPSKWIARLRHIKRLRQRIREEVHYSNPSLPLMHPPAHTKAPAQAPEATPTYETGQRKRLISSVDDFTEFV
# Chain of UniProt Q60772 (Q60772 whole entry): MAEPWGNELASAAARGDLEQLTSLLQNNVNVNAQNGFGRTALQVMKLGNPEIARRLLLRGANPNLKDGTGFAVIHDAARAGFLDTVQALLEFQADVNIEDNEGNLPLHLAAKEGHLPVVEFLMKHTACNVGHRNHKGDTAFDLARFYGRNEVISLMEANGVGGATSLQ
row,Target,log2 fold change
1,"UniProt P97872 (peptide sequence: DSSGGSLVTVR, peptide start residue: 507)",-1.1
2,"UniProt P35980 (peptide sequence: TNSTFNQVVLK, peptide start residue: 39)",0.658
3,"UniProt Q61037 (peptide sequence: DFVPYITK, peptide start residue: 907)",-0.612
4,"UniProt E9Q3L2 (peptide sequence: ACLSALSEVK, peptide start residue: 1763)",-0.812
5,"UniProt Q9QXX4 (peptide sequence: AGQTTYNGVTDCFRK, peptide start residue: 555)",0.466
6,"UniProt Q91Y86 (peptide sequence: MLVIDASKR, peptide start residue: 301)",-1.79
7,"UniProt Q924L1 (peptide sequence: NLISYVVTK, peptide start residue: 55)",0.543
8,"UniProt Q9DCN1 (peptide sequence: AIAHQLIK, peptide start residue: 446)",-0.997
9,"UniProt Q8R4K2 (peptide sequence: GCVNNTIVAVK, peptide start residue: 203)",-2.95
10,"UniProt Q3UHJ0 (peptide sequence: DLKVENILLHDR, peptide start residue: 176)",-4.22
11,"UniProt Q9CYH2 (peptide sequence: LGVWYNSFR, peptide start residue: 145)",-2.12
12,"UniProt P52332 (peptide sequence: NVLVESEHQVK, peptide start residue: 1007)",-2.98
13,"UniProt Q8CIE6 (peptide sequence: VTTVTEIGKDVIGLR, peptide start residue: 1203)",-0.699
14,"UniProt A6X919 (peptide sequence: AGTAAPAPDGLAGR, peptide start residue: 60)",0.335
15,"UniProt Q9DCW4 (peptide sequence: VDLLFLGK, peptide start residue: 117)",0.27
16,"UniProt P31938 (peptide sequence: VSHKPSGLVMAR, peptide start residue: 85)",-0.899
17,"UniProt O35495 (peptide sequence: LADFGLAR, peptide start residue: 853)",-1.69
18,"UniProt P55264 (peptide sequence: ELFDELVK, peptide start residue: 63)",-2.24
19,"UniProt P37172 (peptide sequence: GSWQGENVAVK, peptide start residue: 225)",-2.41

row,Target,log2 fold change
1,"UniProt Q9CRD0 (peptide sequence: FKKLENSPLGEALR, peptide start residue: 102)",0.663
2,"UniProt Q8C5L7 (peptide sequence: NGAQIAEGFR, peptide start residue: 267)",0.659
3,"UniProt Q9DB30 (peptide sequence: IMEVSAER, peptide start residue: 54)",-3.03
4,"UniProt O89112 (peptide sequence: AFPNPYADYNK, peptide start residue: 5)",0.594
5,"UniProt Q03147 (peptide sequence: DKNTNQIVAIKK, peptide start residue: 31)",-2.43
6,"UniProt Q8C0K5 (peptide sequence: GEHTYSGIIHAFK, peptide start residue: 164)",0.837
7,"UniProt Q2TBE6 (peptide sequence: RFEAEPLPENTNR, peptide start residue: 276)",-2.23
8,"UniProt Q3UYH7 (peptide sequence: SLLEGLLQR, peptide start residue: 423)",-0.733
9,"UniProt O70318 (peptide sequence: RVTPLPFQPQASSHETLNVVEEK, peptide start residue: 654)",-0.88
10,"UniProt P97742 (peptide sequence: IWMAMVK, peptide start residue: 149)",0.562
11,"UniProt Q8VCC2 (peptide sequence: LAELFTNQR, peptide start residue: 97)",-0.315
12,"UniProt O54988 (peptide sequence: WSSNFKDFLR, peptide start residue: 261)",-3.04
13,"UniProt P06728 (peptide sequence: LQLTPYIQR, peptide start residue: 155)",0.346
14,"UniProt Q91YX5 (peptide sequence: DQQLLVLKK, peptide start residue: 157)",0.642
15,"UniProt Q60772 (peptide sequence: LGNPEIAR, peptide start residue: 47)",0.494
16,"UniProt Q9ERE3 (peptide sequence: PTDFDFLK, peptide start residue: 32)",-2.47
17,"UniProt Q63932 (peptide sequence: ISELGAGNGGVVTK, peptide start residue: 75)",-0.512
18,"UniProt A2ATU0 (peptide sequence: SSLYSSDIGK, peptide start residue: 380)",0.605
19,"UniProt O55125 (peptide sequence: NNKEYLEFR, peptide start residue: 144)",0.432

# Reference: the supplement of paper PMC12819154, “High-throughput peptide-centric local stability assay extends protein–ligand identification to membrane proteins, tissues and bacteria” (Nature Structural & Molecular Biology, 2025)
